Laboratory results from PubChem BioAssay (Tox21).
Records with an inconclusive call do not appear. Entries that show only a call come without a potency. Active and inactive are the calls of the source. Unless noted, calls come from the whole dose curve.

Experiments:
[1] = Nuclear factor erythroid 2-related factor 2/antioxidant responsive element (Nrf2/ARE) small molecule agonists: qHTS cell viability counter screen in human keratinocytes (AID 1919968; active = well fitted curve in the direction sought with a large enough effect in the repeat runs; an effect the other way counts as inactive or inconclusive; note: nearly all actives have a fitted effect of over 55% in size)
Method in brief: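 Cells of the KeratinoSens line were plated at 1,500 per well and left for 5 h before compound transfer from DMSO stocks. After a 23 h incubation (37 C, 5% CO2), CellTiter-Fluor was added. Signal was taken as fluorescence intensity 1 h later.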

[2] = biological target: Gonadotropin-releasing hormone receptor (Homo sapiens) (UniProt P30968); experiment: Human gonadotropin-releasing hormone receptor (GnRHR) small molecule agonists, calcium flux assay in GnRHR-HEK293 cells (AID 1920063); note: nearly all actives have a fitted effect of over 35% in size
Method in brief: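 Compounds dissolved in DMSO are pin-transferred onto dye-loaded GnRHR-HEK293 cells, which were seeded 18 h before at 37 C/5% CO2. Calcium signal is read as fluorescence intensity at 1 s intervals for 3 min.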

[3] = biological target: KiSS-1 receptor (Homo sapiens) (UniProt Q969F8); experiment: Human kisspeptin (KISS1R) small molecule agonists, calcium flux assay in KISS1R-HEK293 cells (AID 1920064; active = well fitted curve in the direction sought with a large enough effect in the repeat runs; an effect the other way counts as inactive or inconclusive)
Method in brief: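 Cell line: HEK293, stable human KISS1R. Dye loading 1 h at 37 C after 18 h culture. Read: kinetic fluorescence, 480/540 nm, 3 min at 1 s intervals.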

[4] = G protein-coupled receptor (GPCR) small molecule agonists, calcium flux assay: HEK293 wild type cell line counter screen (AID 1920065)
Method in brief: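 Tox21 10K compounds, 15 concentrations each in triplicate, pin-transferred in DMSO onto dye-loaded cells; kinetic read at 480/540 nm for 3 min, 1 s intervals.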

[5] = p53 small molecule agonists, cell-based qHTS assay with rat liver microsomes (AID 1963578)
Method in brief: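 Agonist mode in p53RE-bla reporter cells, with compounds co-incubated 16 h at 37 C alongside 0.5 mg/mL rat liver microsomes and 0.5 mg/mL NADPH (final), followed by a 2 h LiveBLAzer detection step.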

[6] = p53 small molecule agonists, cell-based qHTS assay with human liver microsomes: qHTS cell viability counter screen (AID 1963579); note: nearly all actives have a fitted effect of over 45% in size
Method in brief: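 Metabolically activated exposure: compounds, human liver microsomes and NADPH (0.5 mg/mL final apiece) were added to p53RE-bla cells seeded 5 h earlier, left 16 h at 37 C, and then assessed for viability by CellTiter-Glo luminescence.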

[7] = p53 small molecule agonists, cell-based qHTS assay with rat liver microsomes: qHTS cell viability counter screen (AID 1963580); note: nearly all actives have a fitted effect of over 45% in size
Method in brief: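 Cytotoxicity counter screen: intracellular ATP read by CellTiter-Glo luminescence in the p53 reporter wells. HCT-116 p53RE-bla cells were treated for 16 h at 37 C alongside rat liver microsomes and NADPH, each 0.5 mg/mL final.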

[8] = p53 small molecule agonists, cell-based qHTS assay: qHTS cell viability counter screen (AID 1963581); note: nearly all actives have a fitted effect of over 45% in size
Method in brief: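 ATP content measured by luminescence in HCT-116 p53RE-bla cells treated 16 h at 37 C, same wells as the reporter screen.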

[9] = p53 small molecule agonists, cell-based qHTS assay (AID 1963582; active = well fitted activation curve with a large enough effect in the signal ratio in the repeat runs, not every such curve was filed as active; the % refers to the signal ratio)
Method in brief: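 16 h compound exposure (37 C) of p53 response element–bla cells, preceded by 5 h recovery at 37 C/5% CO2; read-out via LiveBLAzer B/G FRET substrate, 2 h RT, fluorescence intensity.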

[10] = biological target: 5-hydroxytryptamine receptor 2A (Homo sapiens) (UniProt P28223); experiment: 5-hydroxytryptamine receptor 2A (HTR2A) small molecule agonists, cell-based qHTS assay (AID 1963587); note: nearly all actives have a fitted effect of over 30% in size
Method in brief: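 Kinetic calcium-flux fluorescence (2 min, 1 sec intervals) after compound addition in agonist mode. HTR2A-CHO cells were cultured 18 h, then dye-loaded 1 h at 37 C.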

[11] = biological target: Muscarinic acetylcholine receptor M1 (Homo sapiens) (UniProt P11229); experiment: Cholinergic receptor muscarinic 1 (CHRM1) small molecule antagonists, cell-based qHTS assay (AID 1963588); note: nearly all actives have a fitted effect of over 40% in size
Method in brief: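 Compounds were tested at 15 concentrations in three independent runs. Dye-loaded CHRM1-CHO cells were exposed 5 min at room temperature before stimulation by acetylcholine added at 50nM. Intracellular calcium was read kinetically on FDSS for 3 min.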

[12] = biological target: Muscarinic acetylcholine receptor M1 (Homo sapiens) (UniProt P11229); experiment: Cholinergic receptor muscarinic 1 (CHRM1) small molecule agonists, cell-based qHTS assay (AID 1963589); note: nearly all actives have a fitted effect of over 35% in size
Method in brief: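 Homogeneous fluorescence calcium flux, agonist mode. Human M1-expressing CHO cells; compound dosed at 15 concentrations, three independent runs; signal sampled every 1 sec.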

[13] = cAMP Responsive Elements (CRE) small molecule agonists, cell-based qHTS assay (AID 1963590)
Method in brief: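 HEK 293T cells stably bearing CRE-bla were plated at 2,000 cells per well and rested 18 h. Compounds, positive controls or DMSO were added for 3 h at 37 C. LiveBLAzer B/G substrate was then loaded for 2 h at room temperature.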

[14] = biological target: D(2) dopamine receptor (Homo sapiens) (UniProt P14416); experiment: Dopamine D2 receptor (DRD2) small molecule antagonists, cell-based qHTS assay (AID 1963595; active = well fitted inhibition curve with a large enough effect in the signal ratio in the repeat runs, with a control signal flat; the % refers to the signal ratio)
Method in brief: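 HEK293 cells stably expressing DRD2, preincubated with 0.1 mM Ro20-1724 and compounds 10 min, were stimulated with 200 nM NKH477 plus 12 nM quinpirole for 30 min at room temperature; cAMP measured by HTRF (665/620 nm).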

[15] = biological target: 5-hydroxytryptamine receptor 2A (Homo sapiens) (UniProt P28223); experiment: 5-hydroxytryptamine receptor 2A (HTR2A) small molecule antagonists, cell-based qHTS assay (AID 1963586); note: nearly all actives have a fitted effect of over 45% in size; note: potency is the fitted concentration of half-maximal effect
Method in brief: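 CHO cells stably expressing human HTR2A were plated for 18 h at 37 C, then loaded with calcium dye for 1 h. Compounds were preincubated 5 min at room temperature before DOI (4 nM solution) was added. Kinetic fluorescence was read for 3 min.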

[16] = cAMP Responsive Elements (CRE) small molecule antagonists, cell-based qHTS assay (AID 1963591; active = well fitted inhibition curve with a large enough effect in the signal ratio in the repeat runs, not every such curve was filed as active; the % refers to the signal ratio)
Method in brief: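 First, CRE-bla HEK293T cells settled 18 h at 37 C. Next, compound and 0.25 uM final NKH477 were applied for 3 h. Last, LiveBLAzer B/G substrate was loaded for 2 h at room temperature.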

[17] = biological target: Beta-2 adrenergic receptor (Homo sapiens) (UniProt P07550); experiment: Adrenergic beta2 receptor (ADRB2) small molecule antagonists, cell-based qHTS assay (AID 1963592); note: series mostly up to about 92 µM; nearly all actives have a fitted effect of over 50% in size
Method in brief: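 Assay format: CHO-ADRB2 cells, 18-20hr seeding at 37C/5% CO2, then compound plus 1nM isoproterenol agonist mix for 0.5hr RT. Homogeneous time-resolved fluorescence cAMP detection after 1hr, expressed as 665/615 nm ratio.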

[18] = biological target: D(2) dopamine receptor (Homo sapiens) (UniProt P14416); experiment: Dopamine D2 receptor (DRD2) small molecule agonists, cell-based qHTS assay (AID 1963594); note: nearly all actives have a fitted effect of over 35% in size
Method in brief: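 cAMP accumulation in DRD2-HEK293 cells measured by HTRF after 1 h detection; compounds added 10 min before NKH477 (200nM […]) forskolin-analogue stimulation, 30 min at room temperature, with Ro20-1724 present at 0.1 mM final.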

[19] = biological target: Beta-2 adrenergic receptor (Homo sapiens) (UniProt P07550); experiment: Adrenergic beta2 receptor (ADRB2) small molecule agonists, cell-based qHTS assay (AID 1963593);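 note: CHO cells stably overexpressing human ADRB2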
Method in brief: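 CHO cells stably over-expressing ADRB2 were plated overnight at 37C, then dosed with compounds plus a stimulation mix containing 100uM IBMX and 25uM Ro-20-1724 for 0.5hr at room temperature. cAMP was measured by HTRF competition, 1hr.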

Sequence of D(2) dopamine receptor (Homo sapiens) (P14416 whole entry, looked up): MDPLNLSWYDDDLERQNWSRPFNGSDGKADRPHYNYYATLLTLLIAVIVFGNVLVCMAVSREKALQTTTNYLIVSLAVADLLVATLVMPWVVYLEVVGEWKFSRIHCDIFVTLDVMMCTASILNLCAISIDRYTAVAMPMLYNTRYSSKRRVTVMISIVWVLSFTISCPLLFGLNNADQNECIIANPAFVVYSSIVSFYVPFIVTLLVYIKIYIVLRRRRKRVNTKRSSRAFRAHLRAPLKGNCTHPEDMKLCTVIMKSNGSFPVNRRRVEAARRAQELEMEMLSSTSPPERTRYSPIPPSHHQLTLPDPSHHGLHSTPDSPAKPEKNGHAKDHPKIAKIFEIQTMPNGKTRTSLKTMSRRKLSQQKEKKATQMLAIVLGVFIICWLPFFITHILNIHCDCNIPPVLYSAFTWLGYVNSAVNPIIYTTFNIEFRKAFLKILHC
Sequence of Gonadotropin-releasing hormone receptor (Homo sapiens) (P30968 whole entry, looked up): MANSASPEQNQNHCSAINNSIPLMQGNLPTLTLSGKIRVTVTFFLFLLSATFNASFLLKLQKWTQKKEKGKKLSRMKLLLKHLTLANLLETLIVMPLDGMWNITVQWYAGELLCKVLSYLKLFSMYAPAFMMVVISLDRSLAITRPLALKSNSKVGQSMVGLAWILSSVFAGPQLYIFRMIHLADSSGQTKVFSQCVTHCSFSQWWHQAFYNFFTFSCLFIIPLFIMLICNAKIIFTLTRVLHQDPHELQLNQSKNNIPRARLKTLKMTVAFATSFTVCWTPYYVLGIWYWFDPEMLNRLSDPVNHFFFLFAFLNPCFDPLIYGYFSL
Sequence of KiSS-1 receptor (Homo sapiens) (Q969F8 whole entry, looked up): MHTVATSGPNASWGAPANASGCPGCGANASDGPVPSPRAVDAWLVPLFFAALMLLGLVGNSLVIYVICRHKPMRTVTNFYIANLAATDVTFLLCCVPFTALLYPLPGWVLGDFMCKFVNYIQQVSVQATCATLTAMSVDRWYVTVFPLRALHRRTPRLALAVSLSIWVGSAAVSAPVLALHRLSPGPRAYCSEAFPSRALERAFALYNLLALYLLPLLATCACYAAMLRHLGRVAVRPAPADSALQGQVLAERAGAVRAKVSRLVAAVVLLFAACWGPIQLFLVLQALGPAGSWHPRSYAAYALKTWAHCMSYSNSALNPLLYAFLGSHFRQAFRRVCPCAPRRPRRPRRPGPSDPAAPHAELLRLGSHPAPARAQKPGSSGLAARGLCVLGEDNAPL
Sequence of 5-hydroxytryptamine receptor 2A (Homo sapiens) (P28223 whole entry, looked up): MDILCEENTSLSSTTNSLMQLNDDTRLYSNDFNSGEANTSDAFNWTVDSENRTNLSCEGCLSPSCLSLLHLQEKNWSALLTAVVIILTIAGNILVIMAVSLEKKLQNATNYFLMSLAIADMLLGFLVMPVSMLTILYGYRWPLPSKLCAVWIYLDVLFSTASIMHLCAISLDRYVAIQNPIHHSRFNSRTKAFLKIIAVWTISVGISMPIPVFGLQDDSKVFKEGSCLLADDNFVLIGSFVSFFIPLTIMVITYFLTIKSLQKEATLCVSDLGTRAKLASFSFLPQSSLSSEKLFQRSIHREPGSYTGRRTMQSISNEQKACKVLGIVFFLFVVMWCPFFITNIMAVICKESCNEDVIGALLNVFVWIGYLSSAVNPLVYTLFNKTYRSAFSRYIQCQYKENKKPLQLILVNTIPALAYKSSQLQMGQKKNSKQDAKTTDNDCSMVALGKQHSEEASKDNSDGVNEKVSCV
Sequence of Beta-2 adrenergic receptor (Homo sapiens) (P07550 whole entry, looked up): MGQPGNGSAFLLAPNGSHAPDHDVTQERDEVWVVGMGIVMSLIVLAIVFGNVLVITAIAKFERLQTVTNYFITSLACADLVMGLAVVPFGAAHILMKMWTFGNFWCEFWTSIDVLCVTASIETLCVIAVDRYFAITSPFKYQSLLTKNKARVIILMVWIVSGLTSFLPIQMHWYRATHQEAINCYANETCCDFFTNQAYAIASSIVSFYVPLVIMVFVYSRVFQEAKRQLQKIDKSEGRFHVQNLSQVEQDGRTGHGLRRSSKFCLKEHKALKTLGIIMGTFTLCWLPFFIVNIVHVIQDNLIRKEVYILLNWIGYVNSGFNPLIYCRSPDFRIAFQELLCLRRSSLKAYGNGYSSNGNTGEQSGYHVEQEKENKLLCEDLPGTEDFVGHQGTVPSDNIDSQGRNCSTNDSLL
Sequence of Muscarinic acetylcholine receptor M1 (Homo sapiens) (P11229 whole entry, looked up): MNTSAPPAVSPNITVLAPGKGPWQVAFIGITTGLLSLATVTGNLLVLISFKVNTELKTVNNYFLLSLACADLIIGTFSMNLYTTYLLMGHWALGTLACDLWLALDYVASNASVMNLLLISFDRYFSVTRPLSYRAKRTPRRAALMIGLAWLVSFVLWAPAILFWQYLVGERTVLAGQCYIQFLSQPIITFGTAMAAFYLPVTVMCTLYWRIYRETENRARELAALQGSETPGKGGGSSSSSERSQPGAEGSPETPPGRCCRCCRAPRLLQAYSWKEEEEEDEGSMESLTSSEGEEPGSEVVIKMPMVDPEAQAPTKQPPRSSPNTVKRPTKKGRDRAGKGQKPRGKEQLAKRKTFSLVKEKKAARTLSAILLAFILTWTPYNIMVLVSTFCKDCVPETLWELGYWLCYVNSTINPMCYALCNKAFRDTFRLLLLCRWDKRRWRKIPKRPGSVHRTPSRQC

CC(C)NCC(O)COc1ccc(CCOCC2CC2)cc1 (configuration not stated)
Potency [1]: inactive | Potency [2]: inactive | Potency [3]: inactive | Potency [4]: inactive | Potency [5]: inactive | Potency [6]: inactive | Potency [7]: inactive | Potency [8]: inactive | Potency [9]: inactive | Potency [10]: inactive | Potency [11]: inactive | Potency [12]: inactive | Potency [13]: inactive | Potency [14]: inactive

OCCN1CCN(CCO)CC1
Potency [1]: inactive | Potency [2]: inactive | Potency [3]: inactive | Potency [4]: inactive | Potency [5]: inactive | Potency [6]: inactive | Potency [7]: inactive | Potency [8]: inactive | Potency [15]: inactive | Potency [10]: inactive | Potency [11]: inactive | Potency [12]: inactive | Potency [13]: inactive | Potency [16]: inactive | Potency [17]: inactive | Potency [18]: inactive | Potency [14]: inactive

Brc1ccccc1-c1ccccc1
Potency [1]: inactive | Potency [2]: inactive | Potency [3]: inactive | Potency [4]: inactive | Potency [5]: inactive | Potency [6]: inactive | Potency [7]: inactive | Potency [9]: inactive | Potency [15]: 17.8 µM (active) | Potency [11]: inactive | Potency [12]: inactive | Potency [13]: inactive | Potency [16]: inactive | Potency [17]: inactive | Potency [14]: inactive

O=C(Nc1ccc2c(c1)Cc1ccccc1-2)C(F)(F)F
Potency [1]: inactive | Potency [2]: inactive | Potency [3]: inactive | Potency [4]: inactive | Potency [5]: inactive | Potency [6]: inactive | Potency [7]: inactive | Potency [8]: inactive | Potency [15]: inactive | Potency [10]: inactive | Potency [11]: inactive | Potency [12]: inactive | Potency [13]: inactive | Potency [16]: inactive | Potency [17]: inactive | Potency [18]: inactive

C[C@@H](N)C(=O)O
Potency [1]: inactive | Potency [2]: inactive | Potency [3]: inactive | Potency [4]: inactive | Potency [5]: inactive | Potency [6]: inactive | Potency [7]: inactive | Potency [9]: inactive | Potency [10]: inactive | Potency [11]: inactive | Potency [12]: inactive | Potency [13]: inactive | Potency [16]: inactive | Potency [17]: inactive | Potency [19]: inactive | Potency [18]: inactive | Potency [14]: inactive

O=Cc1ccc(O)c(O)c1O
Potency [1]: inactive | Potency [2]: inactive | Potency [3]: inactive | Potency [4]: inactive | Potency [5]: inactive | Potency [6]: inactive | Potency [7]: inactive | Potency [9]: inactive | Potency [15]: inactive | Potency [10]: inactive | Potency [11]: inactive | Potency [12]: inactive | Potency [16]: inactive | Potency [17]: inactive | Potency [18]: inactive | Potency [14]: inactive

C=Cc1c(C)c2cc3[nH]c(cc4nc(cc5nc(cc1[nH]2)C(C)=C5CCC(=O)O)C(CCC(=O)O)=C4C)c(C)c3C=C
Potency [1]: inactive | Potency [2]: inactive | Potency [3]: inactive | Potency [4]: inactive | Potency [5]: inactive | Potency [8]: inactive | Potency [15]: inactive | Potency [11]: inactive | Potency [12]: inactive | Potency [13]: inactive | Potency [16]: inactive | Potency [17]: inactive

CC(C)OC(=O)OCOP(=O)(CO[C@H](C)Cn1cnc2c(N)ncnc21)OCOC(=O)OC(C)C
Potency [1]: inactive | Potency [2]: inactive | Potency [3]: inactive | Potency [4]: inactive | Potency [5]: inactive | Potency [6]: inactive | Potency [7]: inactive | Potency [8]: inactive | Potency [10]: inactive | Potency [11]: inactive | Potency [12]: inactive | Potency [16]: inactive | Potency [17]: inactive | Potency [18]: inactive | Potency [14]: inactive
